Test results taken from PubChem BioAssay (NCI).
Compounds without any hit were thinned out: in the full panel of roughly 79,000, 15% have a hit. Active and inactive are the calls of the source. Cut-off read from the data, not from the text of the source: active = growth inhibition above about 70%; inactive = the rest.

Experiment: NCI Yeast Anticancer Drug Screen. Data for the mec2-1 strain (AID 157)
Conditions: S. cerevisiae mec2-1 strain, at 5.0 µM (retest, dose inferred, filed as 0.5), stronger effect = higher value
Summary of the method: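 Mutant yeast (mec2-1) grown with compound; growth inhibition relative to vehicle control reported.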

SMILES	growth inhibition
CCOc1ccccc1/C=C1\NC(=O)N(/C=C2\C(=O)Oc3ccccc3C2=O)C1=O	-13% (inactive)
CC(NNC(=S)N1CCCC1)c1ccc2ccccc2n1 (stereo not given)	6% (inactive)
N#Cc1c(-c2ccc(Cl)cc2)c(C#N)c(=O)n(NS(=O)(=O)c2ccccc2)c1S	29% (inactive)
CC(C)/C=C1\CCOC1=O	-3% (inactive)
c1ccc(Nc2nnc3nc(-c4ccccc4)c(-c4ccccc4)nn23)cc1	12% (inactive)
O=C(NC(c1ccccc1)N1CCOCC1)c1ccccc1 (stereo not given)	-7% (inactive)
N[C@@H]1CCCC[C@@H]1N.O=C([O-])CN(CP(=O)([O-])[O-])CP(=O)([O-])[O-].[Pt+2]	6% (inactive)
C/C=C\C(/C=C/C)(C(=O)OCCN(C)C)C(/C=C\C)(/C=C/C)C(=O)OCCN(C)C (stereo not given)	2% (inactive)
COc1ccc(CCNC(=S)/N=C\C(C(=O)c2ccccc2)=C(\O)c2ccccc2)cc1OC	0% (inactive)
Cc1ccccc1C1SCc2nc3ccccc3n21 (stereo not given)	-3% (inactive)
O=C(Nc1ccc(Cl)cc1)Nc1nnc(/C=C/c2ccc(Cl)c(Cl)c2)o1	1% (inactive)
Cc1c(CCCl)c(N=[N+]=[N-])n2c(nc3ccccc32)c1C#N	27% (inactive)
O=C(OCCCC(C(=O)c1ccccc1)=P(c1ccccc1)(c1ccccc1)c1ccccc1)c1ccccc1	36% (inactive)
O=C(c1ccccc1)c1ccc(Cl)cc1	-3% (inactive)
O=C1C(C(O)(C(F)(F)Cl)C(F)(F)Cl)CCCC1C(O)(C(F)(F)Cl)C(F)(F)Cl (stereo not given)	97% (active)
CCN(CC)C(=S)N=Nc1c(O)[nH]c2ccccc12	76% (active)
c1csc(-c2nnc(C34CC5CC(CC(C5)C3)C4)o2)c1	-12% (inactive)
C/C(O)=C(/C=N/C(=S)Nc1ccc(S(N)(=O)=O)cc1)C(=O)Nc1ccccc1C	-10% (inactive)
CC(C)(Oc1ccc(-c2cccc3ccccc23)cc1)C(=O)O	5% (inactive)
CCc1scc(C)[n+]1CC(=O)c1cccc([N+](=O)[O-])c1	-10% (inactive)

SMILES	growth inhibition
O=C1CCC(C(c2ccccc2)(c2ccccc2)c2ccccc2)CC1=O (stereo not given)	-1% (inactive)
Clc1ccc(C2SCc3nc4ccccc4n32)cc1Cl (stereo not given)	1% (inactive)
OC(CBr)c1c(Br)ccc2ccccc12 (stereo not given)	-6% (inactive)
O=C1OC(c2cccc(Cl)c2)Sc2ccccc21 (stereo not given)	0% (inactive)
c1ccc(N2CCN(c3ccccc3)C2Cc2c[nH]c3ccccc23)cc1	19% (inactive)
CC(=O)c1sc(Nc2ccc(Cl)c(Cl)c2)nc1C	4% (inactive)
Cc1ncn(-c2ccccc2O)c1C	-8% (inactive)
C[n+]1c(/C=C/c2ccc(N3CCCC3)cc2)sc2ccccc21	37% (inactive)
COc1ccc(-c2c(C#N)c(S)n(NS(=O)(=O)c3ccc(C)cc3)c(=O)c2C#N)cc1	18% (inactive)
N#Cc1c(-c2ccc(Cl)c(Cl)c2)c(-c2ccc(Cl)c(Cl)c2)nn(CCO)c1=O	44% (inactive)
NCc1ccc(O)c(O)c1O	8% (inactive)
C[CH2][Sn]([CH2]C)([O]C(=O)c1cc(OC)c(OC)c(OC)c1)[O][Sn]([CH2]C)([CH2]C)[O]C(=O)c1cc(OC)c(OC)c(OC)c1	30% (inactive)
C=CCNCCC1CCCCCC1	6% (inactive)
Cc1ccc(/C=C/C(=O)/C=C/c2ccc(C)o2)o1	45% (inactive)
CCCC(=O)c1cc(O)c(O)c(CN(C)Cc2cc(Cl)cc(C)c2O)c1O	3% (inactive)
COC(=O)/C(C#N)=C/c1cc(OC)c(O)cc1Br	31% (inactive)
O=C(/C=C/c1ccccc1)CCN1CCOCC1	26% (inactive)
c1cc2c(c3c1CN(C1CCCCC1)CO3)OCN(C1CCCCC1)C2	4% (inactive)
CSc1nc2ccccc2s1	-2% (inactive)
CC1(C)CC(=O)C(CSC(=O)c2ccccc2)=C(O)C1	-2% (inactive)
